Inconclusive results are not listed. Calls of active or inactive are those of the source. Unless noted, the call rests on the fitted dose curve; in most records, active means well fitted curve in the direction sought with a large enough effect in the repeat runs; inconclusive means weak or mixed curves; inactive means no such curve, though single readings can be large; an effect the other way counts as inactive or inconclusive.
What was measured:
[1] = qHTS assay to identify small molecule antagonists of the constitutive androstane receptor (CAR) signaling pathway - cell viability counter screen (AID 1224837); further: nearly all actives have a fitted effect of over 45% in size; further: potency means the concentration at half of the fitted maximal effect
How it was run: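 Cytotoxicity counter-screen: CellTiter-Fluor fluorescence after 23 h compound exposure (15-point qHTS) in double-stable HepG2-CYP2B6-hCAR cells, with 50 nM CITCO added.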

[2] = qHTS assay to identify small molecule antagonists of the estrogen related receptor signaling pathway with the pleiotropic PPARgamma coactivator (PGC) from Tox21 10K library (AID 1224841; call rule not given here; further: actives are mostly falling curves and most rising ones were filed inactive; nearly all actives have a fitted effect of over 50% in size)
How it was run: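 Luminescence (One-Glo, 30 min at room temperature) after 18 h compound treatment at 37 C of PGC/ERR reporter cells plated at 2,000 cells/well and settled 6 h beforehand.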

[3] = qHTS assay to identify small molecule agonists of the estrogen related receptor signaling pathway with the pleiotropic PPARgamma coactivator (PGC) from Tox21 10K library (AID 1224842); further: nearly all actives have a fitted effect of over 15% in size
How it was run: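 PGC/ERR reporter cells (NTP line) were seeded 2,000 per well, rested 6 h at 37 C/5% CO2, then pin-dosed with compounds in DMSO for 18 h at 37 C; luciferase read by One-Glo luminescence after 30 min at room temperature.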

[4] = qHTS assay to identify small molecule agonists of the hypoxia (HIF-1) signaling pathway - cell viability counter screen (AID 1224844; calls by dose curve; further: nearly all actives have a fitted effect of over 50% in size)
How it was run: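 Cytotoxicity measured by CellTiter-Glo ATP luminescence in the wells also read for beta-lactamase signal. Cells were HRE-bla ME-180 (2,000/well, 0.5% dialyzed FBS), exposed to compounds for 17 h at 37C.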

[5] = qHTS assay to identify small molecule agonists of the hypoxia (HIF-1) signaling pathway (AID 1224846; active means well fitted activation curve with a large enough effect in the signal ratio in the repeat runs, not every such curve was filed as active; the % refers to the signal ratio)
How it was run: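 Compounds added to ME-180 cells carrying hypoxia-response-element beta-lactamase reporter (0.5% dialyzed FBS, 5 h preplating), 17 h at 37C; agonist activity detected by CCF4-AM B/G FRET read-out.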

[6] = qHTS assay to identify small molecule antagonists of the estrogen related receptor (ERR) signaling pathway from Tox21 library (AID 1224848); further: nearly all actives have a fitted effect of over 50% in size; further: potency means the concentration at half of the fitted maximal effect
How it was run: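 Tox21 10K compounds in DMSO tested for ERR pathway antagonism in NTP's ERR cell line; 18 h, 37 C exposure; ONE-Glo luminescence.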

[7] = qHTS assay to identify small molecule agonists of the estrogen related receptor (ERR) signaling pathway from Tox21 library (AID 1224849; calls by dose curve; further: nearly all actives have a fitted effect of over 15% in size); conditions: ERR reporter cell line, ONE-Glo luciferase, 18 h; at 92.4 µM (top of the series) unless noted
How it was run: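 Luminescent agonist read-out (One-Glo, 30-minute room-temperature incubation) following 18-hour compound treatment at 37 C of the ERR cell line, which had been plated 6 hours before dosing.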

[8] = qHTS RealTime-Glo MT Cell Viability Assay in HEK293 cells - 32 hour (AID 1224868); further: nearly all actives have a fitted effect of over 50% in size; further: potency means the concentration at half of the fitted maximal effect; on activity change, negative = cytotoxic: top concentration of the series differs between compounds
How it was run: (§1)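 Quantitative high-throughput screen of the Tox21 10K library in HEK293: cells and RealTime-Glo reagents plated together, compound added at 5 h, luminescence monitored through 40 h at 37 C.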

[9] = A CellTox Green Cytotoxicity Assay to monitor cytotoxicity in HEK293 cells - 0 hour (AID 1224869); further: nearly all actives have a fitted effect of over 50% in size
How it was run: (§2)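 Fluorescence from a DNA-binding dye excluded by viable cells was measured repeatedly in the same HEK293 wells (600 cells/well) during continuous compound exposure at 37 C. Each assay gives one read point: 0, 8, 16, 24, 32 or 40 h.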

[10] = qHTS RealTime-Glo MT Cell Viability Assay in HepG2 cells - 8 hour (AID 1224873); further: nearly all actives have a fitted effect of over 55% in size
How it was run: (§3)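 HepG2 cells mixed with RealTime-Glo MT reagents (NanoLuc plus cell-permeant prosubstrate) were seeded at 600 cells/well, incubated 5 h at 37 C/5% CO2, then pinned with compounds in DMSO; nonlytic luminescence tracked viability during 40 h treatment.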

[11] = qHTS assay to identify small molecule antagonists of the estrogen related receptor signaling pathway with the pleiotropic PPARgamma coactivator (PGC) from Tox21 10K library - cell viability counter screen (AID 1224840; active means well fitted cell-killing curve with a large enough effect in the repeat runs, not every such curve was filed as active; further: nearly all actives have a fitted effect of over 40% in size)
How it was run: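 Counter-screen for cytotoxicity: after 17.5 h compound exposure at 37 C, CellTiter-Fluor reagent added to PGC/ERR cells for 30 min and fluorescence read. Cells were seeded at 2,000 per well 6 h before dosing.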

[12] = target: Thyrotropin receptor (Homo sapiens) (UniProt P16473); assay: qHTS assay to identify small molecule agonists of the thyroid stimulating hormone receptor (TSHR) signaling pathway (AID 1224843; calls by dose curve; further: nearly all actives have a fitted effect of over 45% in size)
How it was run: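 Using 15 concentrations per compound in triplicate, cAMP production was monitored in TSHR-HEK293 cells after 30 min compound incubation at RT; HTRF reagents followed, with fluorescence intensity recorded after 1 h.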

[13] = qHTS assay to identify small molecule agonists of H2AX (AID 1224845; active means well fitted activation curve with a large enough effect in the signal ratio in the repeat runs, not every such curve was filed as active; the % refers to the signal ratio; further: potency means the concentration at half of the fitted maximal effect)
How it was run: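 Wild-type CHO-K1 cells plated overnight, then exposed 3 hr at 37C to compounds at 15 concentrations (0.76% DMSO). Lysed, then HTRF anti-pH2AX(S139)-cryptate/anti-H2AX-d2 detection after 24 hr at room temperature; emissions 665 and 620 nm.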

[14] = qHTS assay to identify small molecule agonists of H2AX - cell viability counter screen (AID 1224847; calls by dose curve; further: top concentration of the series differs between compounds; nearly all actives have a fitted effect of over 30% in size)
How it was run: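 Cytotoxicity counter screen in wild-type CHO-K1 cells: a 3 hr compound treatment at 37C across 15 concentrations, followed by CellTiter-Glo luminescence to gauge viable cells.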

[15] = qHTS RealTime-Glo MT Cell Viability Assay in HepG2 cells - 24 hour (AID 1224867); further: nearly all actives have a fitted effect of over 50% in size
How it was run: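 Compound treatment began 5 h after plating HepG2 cells (600/well) with NanoLuc luciferase and prosubstrate. Plates stayed at 37 C for 40 h; luminescence was captured at six time points, 0 h through 40 h.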

[16] = qHTS RealTime-Glo MT Cell Viability Assay in HepG2 cells - 40 hour (AID 1224870); further: nearly all actives have a fitted effect of over 50% in size
How it was run: as §3

[17] = A CellTox Green Cytotoxicity Assay to monitor cytotoxicity in HEK293 cells - 40 hour (AID 1224871); further: nearly all actives have a fitted effect of over 45% in size; further: potency means the concentration at half of the fitted maximal effect
How it was run: as §2

[18] = qHTS RealTime-Glo MT Cell Viability Assay in HEK293 cells - 16 hour (AID 1224872); further: nearly all actives have a fitted effect of over 50% in size; further: potency means the concentration at half of the fitted maximal effect; on activity change, negative = cytotoxicity: top concentration of the series differs between compounds
How it was run: as §1

[19] = target: Nuclear receptor subfamily 1 group I member 3 (Homo sapiens) (UniProt Q14994); assay: qHTS assay to identify small molecule antagonists of the constitutive androstane receptor (CAR) signaling pathway (AID 1224838);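 further: HepG2 cells stably expressing hCAR with CYP2B6 luciferase reporter stimulated by CITCO; nearly all actives have a fitted effect of over 40% in size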
How it was run: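 Antagonism measured as luciferase signal (ONE-Glo, 30 min, room temperature) in CAR-stimulated cells: HepG2-CYP2B6-hCAR double-stable line exposed 24 hr at 37 C to compound in a 15-point series plus 50 nM CITCO.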

[20] = target: Nuclear receptor subfamily 1 group I member 3 (Homo sapiens) (UniProt Q14994); assay: qHTS assay to identify small molecule agonists of the constitutive androstane receptor (CAR) signaling pathway (AID 1224839);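 further: HepG2 cells stably carrying human CAR and a CYP2B6 luciferase reporter; nearly all actives have a fitted effect of over 15% in size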
How it was run: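 Cells were plated and incubated 4 hrs, then dosed with compounds at 15 concentrations. PK11195 was added to 0.75 uM final. After 24 hrs at 37 C, luciferase luminescence was measured.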
On the % scale 0 is the no-effect control and ±100 the full control effect.

Sequence of Nuclear receptor subfamily 1 group I member 3 (Homo sapiens) (Q14994 whole entry, looked up): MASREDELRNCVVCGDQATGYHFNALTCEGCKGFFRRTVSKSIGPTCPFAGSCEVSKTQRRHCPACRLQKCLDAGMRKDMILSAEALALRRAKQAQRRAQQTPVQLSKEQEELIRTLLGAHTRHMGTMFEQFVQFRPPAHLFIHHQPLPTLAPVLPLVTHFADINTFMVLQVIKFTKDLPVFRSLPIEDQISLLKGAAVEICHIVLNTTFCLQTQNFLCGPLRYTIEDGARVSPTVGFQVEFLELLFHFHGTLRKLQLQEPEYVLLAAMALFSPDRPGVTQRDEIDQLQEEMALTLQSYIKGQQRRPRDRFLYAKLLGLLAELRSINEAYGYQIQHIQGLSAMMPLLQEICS
Sequence of Thyrotropin receptor (Homo sapiens) (P16473 whole entry, looked up): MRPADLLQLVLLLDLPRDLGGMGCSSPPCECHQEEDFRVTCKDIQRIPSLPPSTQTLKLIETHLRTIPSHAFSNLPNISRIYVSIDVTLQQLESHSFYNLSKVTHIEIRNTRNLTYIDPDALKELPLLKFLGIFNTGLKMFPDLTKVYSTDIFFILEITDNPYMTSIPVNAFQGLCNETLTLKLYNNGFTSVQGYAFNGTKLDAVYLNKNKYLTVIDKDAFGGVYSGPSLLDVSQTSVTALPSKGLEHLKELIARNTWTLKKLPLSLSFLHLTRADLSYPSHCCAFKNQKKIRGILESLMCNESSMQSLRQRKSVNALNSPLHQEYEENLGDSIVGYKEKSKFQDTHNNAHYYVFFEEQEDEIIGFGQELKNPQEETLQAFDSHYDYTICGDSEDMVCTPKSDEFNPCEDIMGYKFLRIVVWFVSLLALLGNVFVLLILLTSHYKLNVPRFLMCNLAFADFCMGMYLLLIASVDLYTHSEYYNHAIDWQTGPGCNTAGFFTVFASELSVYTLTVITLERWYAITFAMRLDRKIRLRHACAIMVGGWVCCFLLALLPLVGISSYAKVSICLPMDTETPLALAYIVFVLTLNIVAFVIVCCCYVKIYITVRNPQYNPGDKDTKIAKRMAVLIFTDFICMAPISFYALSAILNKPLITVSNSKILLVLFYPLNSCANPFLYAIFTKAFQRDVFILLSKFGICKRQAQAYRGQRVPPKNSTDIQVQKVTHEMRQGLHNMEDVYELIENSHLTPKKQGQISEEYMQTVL

CCN(CC)CCOc1ccc2c(c1)C(=O)c1cc(OCCN(CC)CC)ccc1-2
active: Potency [1] 23.7 µM | Potency [6] 18.8 µM | Potency [8] 13.4 µM
inactive: Potency [2] | Potency [3] | Potency [4] | outcome [5] | activity change, positive = activation [7] -38.3% [at 42.5 µM] | Potency [9] | Potency [10]

COCCOCCOCCOCCOC
inactive: Potency [1] | Potency [11] | Potency [12] | Potency [13] | Potency [14] | Potency [15] | Potency [8] | Potency [9] | Potency [16] | Potency [17] | Potency [18] | Potency [10]

CC(C)(C)C(=O)OCOP(=O)(COCCn1cnc2c(N)ncnc21)OCOC(=O)C(C)(C)C
inactive: Potency [11] | outcome [5] | activity change, positive = activation [7] -1.22% [at 42.5 µM] | Potency [15] | Potency [9] | Potency [16] | Potency [17] | Potency [10]
active: Potency [13] 0.277 µM | Potency [8] 0.756 µM

CCCCOc1ccc(CC(=O)NO)cc1
active: Potency [18] 2.68 µM
inactive: Potency [19] | Potency [20] | Potency [11] | outcome [5] | Potency [14] | Potency [15] | Potency [9] | Potency [16] | Potency [17] | Potency [10]

CCOC(=O)C1=NN(c2ccccc2)C(=O)C1
inactive: Potency [1] | Potency [11] | Potency [4] | outcome [5] | Potency [14] | Potency [15] | Potency [8] | Potency [9] | Potency [16] | Potency [17] | Potency [18] | Potency [10]

CC(C)c1ccc2c(C(C)C)cc(C(C)C)c(S(=O)(=O)O)c2c1
inactive: Potency [1] | Potency [11] | Potency [12] | Potency [13] | outcome [5] | Potency [15] | Potency [8] | Potency [9] | Potency [16] | Potency [18] | Potency [10]

CCCCCCCCCCCCCCC1CO1 (stereo not given)
inactive: Potency [1] | Potency [11] | Potency [4] | Potency [13] | outcome [5] | Potency [14] | Potency [15] | Potency [8] | Potency [9] | Potency [16] | Potency [17] | Potency [18] | Potency [10]

CN(C)CC/C=C1\c2ccccc2COc2ccccc21
inactive: Potency [19] | Potency [20] | Potency [11] | Potency [4] | Potency [13] | Potency [14] | Potency [15] | Potency [8] | Potency [9] | Potency [16] | Potency [17] | Potency [18] | Potency [10]

Cn1c(NCCN(CCO)CCCc2ccc([N+](=O)[O-])cc2)cc(=O)n(C)c1=O
inactive: Potency [1] | Potency [2] | Potency [3] | Potency [4] | Potency [13] | outcome [5] | Potency [14] | Potency [6] | activity change, positive = activation [7] 4.48% [at 42.5 µM] | Potency [15] | Potency [8] | Potency [9] | Potency [16] | Potency [17] | Potency [18] | Potency [10]

C=CC(=O)OCC(C)OCC(C)OCC(C)OC(=O)C=C (stereo not given)
inactive: Potency [19] | Potency [20] | Potency [4] | Potency [9]
active: Potency [13] 101 µM | Potency [8] 43.6 µM | Potency [17] 54.9 µM

CCN(CCO)CCCC(C)Nc1ccnc2cc(Cl)ccc12 (stereo not given)
inactive: activity change, negative = cytotoxicity [1] -10.3% [at 8.39 µM] | viability change, negative = cytotoxic [11] 1.55% [at 8.39 µM] | activity change, negative = cytotoxicity [4] 2.32% [at 6.97 µM] | activation (H2AX phosphorylation) [13] -1.66% [at 14 µM] | activation [5] 0.22% [at 7.01 µM] | activity change, negative = cytotoxicity [15] 2.56% [at 6.97 µM] | activity change, negative = cytotoxic [8] 2.9% [at 6.97 µM] | cytotoxicity [9] -2.9% [at 6.97 µM] | activity change, negative = cytotoxic [16] 0.0181% [at 6.97 µM] | cytotoxicity increase [17] -1.39% [at 6.97 µM] | activity change, negative = cytotoxicity [18] 2.31% [at 6.97 µM] | viability change, negative = cytotoxic [10] 4.72% [at 6.97 µM]

CCCCOC(O)CC (stereo not given)
inactive: Potency [1] | Potency [11] | Potency [4] | Potency [13] | outcome [5] | Potency [14] | Potency [15] | Potency [8] | Potency [9] | Potency [16] | Potency [17] | Potency [18] | Potency [10]
